# Test results reported in PubChem BioAssay (Tox21).
# “And” between values parts separate entries of the source, which are not always exact repeats. Identical values can stand only once. Records with an inconclusive call do not appear. A call without a number means that no potency is given here. Some structures have more than one record in an assay (separate samples or runs), and their calls can disagree. The source made the active and inactive calls. Unless noted, calls come from the whole dose curve; as a rule, active = well fitted curve in the direction sought with a large enough effect in the repeat runs; inconclusive = weak or mixed curves; inactive = no such curve, though single readings can be large; an effect the other way counts as inactive or inconclusive.
# Assays:
# [1] = A CellTox Green Cytotoxicity Assay to monitor cytotoxicity in HepG2 cells - 32 hour (AID 1224883); conditions: CellTox Green fluorescence; series mostly up to 76.8 µM; note: nearly all actives have a fitted effect of over 50% in size; note: potency is the fitted concentration of half-maximal effect
# How it was run: (§1)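 Fluorescent DNA-binding dye, 600 HepG2 cells/well, 5 h preincubation then compound in DMSO; same plates read at 0–40 h, 37 C.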
# [2] = A CellTox Green Cytotoxicity Assay to monitor cytotoxicity in HEK293 cells - 8 hour (AID 1224884); conditions: CellTox Green fluorescence; series mostly up to 76.8 µM; note: nearly all actives have a fitted effect of over 35% in size; note: potency is the fitted concentration of half-maximal effect
# How it was run: (§2)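 Homogeneous no-lysis format: HEK293 cell suspension mixed with CellTox Green reagent, seeded, incubated 5 h at 37 C/5% CO2, then dosed by pintool with compound in DMSO.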
# [3] = qHTS RealTime-Glo MT Cell Viability Assay in HepG2 cells - 16 hour (AID 1224885); conditions: RealTime-Glo luminescence; series mostly up to 76.8 µM; note: nearly all actives have a fitted effect of over 50% in size; note: potency is the fitted concentration of half-maximal effect
# How it was run: (§3)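 HepG2 suspension premixed with RealTime-Glo reagents is plated at 600 cells per well and left 5 h at 37 C/5% CO2. Compounds in DMSO then go in, and bioluminescence reflecting viable cell number is recorded over 40 h.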
# [4] = qHTS RealTime-Glo MT Cell Viability Assay in HEK293 cells - 24 hour (AID 1224886); conditions: RealTime-Glo luminescence; series mostly up to 76.8 µM; note: nearly all actives have a fitted effect of over 50% in size; note: potency is the fitted concentration of half-maximal effect
# How it was run: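 Reads taken at 0, 8, 16, 24, 32 and 40 h from the same wells. HEK293 cells (600/well) carried RealTime-Glo reagents from seeding, with compound added after a 5 h settle at 37 C.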
# [5] = qHTS RealTime-Glo MT Cell Viability Assay in HEK293 cells - 8 hour (AID 1224887); conditions: RealTime-Glo luminescence; series mostly up to 76.8 µM; note: nearly all actives have a fitted effect of over 50% in size; note: potency is the fitted concentration of half-maximal effect
# How it was run: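 Measured as luminescence from the same continuously cultured HEK293 wells at successive time points (0, 8, 16, 24, 32, 40 h) after compound addition. Reagent present from seeding; dosing at 5 h; incubation 37 C.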
# [6] = A CellTox Green Cytotoxicity Assay to monitor cytotoxicity in HEK293 cells - 16 hour (AID 1224888); conditions: CellTox Green fluorescence; series mostly up to 76.8 µM; note: nearly all actives have a fitted effect of over 35% in size; note: potency is the fitted concentration of half-maximal effect
# How it was run: as §2
# [7] = qHTS RealTime-Glo MT Cell Viability Assay in HepG2 cells - 0 hour (AID 1224889); conditions: RealTime-Glo luminescence; series mostly up to 76.8 µM; note: nearly all actives have a fitted effect of over 50% in size; note: potency is the fitted concentration of half-maximal effect
# How it was run: as §3
# [8] = A CellTox Green Cytotoxicity Assay to monitor cytotoxicity in HepG2 cells - 8 hour (AID 1224890); conditions: CellTox Green fluorescence; series mostly up to 76.8 µM; note: nearly all actives have a fitted effect of over 45% in size; note: potency is the fitted concentration of half-maximal effect
# How it was run: as §1
# [9] = qHTS assay to identify small molecule antagonists of the estrogen receptor alpha (ER-alpha) signaling pathway using the BG1 cell line in the presence of 0.1 nM 17-beta-estradiol - cell viability counter screen (AID 1259241); conditions: VM7Luc4E2 (BG1) viability, CellTiter-Fluor protease, 22 h, 0.1 nM estradiol agonist added; series mostly up to 92.4 µM; note: nearly all actives have a fitted effect of over 40% in size; note: potency is the fitted concentration of half-maximal effect
# How it was run: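 CellTiter-Fluor read (30 min, 37C) on ER-alpha/ERE-luc VM7Luc4E2 cells; 22 hr compound treatment; agonist 0.1 nM E2 final; same-well multiplex.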
# [10] = qHTS assay to identify small molecule antagonists of the androgen receptor (AR) signaling pathway using the MDA cell line in the presence of 0.5 nM R1881 - cell viability counter screen (AID 1259242); conditions: MDA-kb2 viability, CellTiter-Fluor protease fluorescence, 16 h; series mostly up to 92.4 µM; note: nearly all actives have a fitted effect of over 45% in size; note: potency is the fitted concentration of half-maximal effect
# How it was run: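 Human breast carcinoma MDA-kb2 cells, cultured without CO2, receive compounds alongside 0.5 nM (final) R1881 agonist. After 16 hr at 37C, viability is taken as live-cell protease signal.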
# [11] = target: Estrogen receptor (Homo sapiens) (UniProt P03372); experiment: qHTS assay to identify small molecule antagonists of the estrogen receptor alpha (ER-alpha) signaling pathway using the BG1 cell line in the presence of 0.1 nM 17-beta-estradiol (AID 1259244); conditions: VM7Luc4E2 (BG1) ERE-luciferase, antagonist mode, 0.1 nM E2, 22 h; series mostly up to 92.4 µM; note: nearly all actives have a fitted effect of over 50% in size; note: potency is the fitted concentration of half-maximal effect
# Estrogen receptor (Homo sapiens), sequence (P03372 whole entry, looked up): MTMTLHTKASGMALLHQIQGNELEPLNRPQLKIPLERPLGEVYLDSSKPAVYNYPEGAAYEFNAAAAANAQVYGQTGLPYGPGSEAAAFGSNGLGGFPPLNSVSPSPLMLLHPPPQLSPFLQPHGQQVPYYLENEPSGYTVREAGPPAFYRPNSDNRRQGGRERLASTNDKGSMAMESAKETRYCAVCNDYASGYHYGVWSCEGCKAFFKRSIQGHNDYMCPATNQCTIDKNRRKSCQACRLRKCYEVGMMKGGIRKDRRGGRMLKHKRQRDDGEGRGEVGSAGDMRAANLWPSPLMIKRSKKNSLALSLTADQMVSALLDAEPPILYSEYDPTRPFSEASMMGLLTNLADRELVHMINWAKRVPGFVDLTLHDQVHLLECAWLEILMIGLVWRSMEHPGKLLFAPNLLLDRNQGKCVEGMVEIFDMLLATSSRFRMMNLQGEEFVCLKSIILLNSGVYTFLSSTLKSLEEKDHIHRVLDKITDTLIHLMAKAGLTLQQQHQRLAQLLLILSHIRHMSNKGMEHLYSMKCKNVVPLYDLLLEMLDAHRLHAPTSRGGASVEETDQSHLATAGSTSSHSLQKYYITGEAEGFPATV
# How it was run: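 Seeding of stripped-serum-adapted VM7Luc4E2 cells, 24 h attachment, compound transfer, then 0.1 nM final 17beta-estradiol; after 22 h incubation, ONE-Glo reagent and luminescence reading.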
# [12] = qHTS assay to identify small molecule HDAC inhibitors - cell viability counter screen (AID 1259365); conditions: HCT-116 viability, CellTiter-Glo ATP luminescence, 2 h; series mostly up to 92.4 µM; note: nearly all actives have a fitted effect of over 50% in size; note: potency is the fitted concentration of half-maximal effect
# How it was run: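 To flag cytotoxic hits, 1,500 wild-type HCT-116 cells per well, plated the day before, receive test compounds for 2hr at 37 C before CellTiter-Glo reagent and a luminescence read.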
# [13] = qHTS assay to identify small molecule agonists of the sonic hedgehog signaling (Shh) pathway - cell viability counter screen (AID 1259366); conditions: NIH/3T3 Gli1-Luc viability, CellTiter-Fluor, 24 h; series mostly up to 92.4 µM; note: nearly all actives have a fitted effect of over 50% in size; note: potency is the fitted concentration of half-maximal effect
# How it was run: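 Fluorescence from CellTiter-Fluor reports live cells in this counter screen. NIH/3T3-derived Gli1-Luc reporter cells receive test compounds for 24hr at 37C; reagent goes in at 23hr.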
# [14] = qHTS assay to identify small molecule antagonists of the sonic hedgehog signaling (Shh) pathway - cell viability counter screen (AID 1259367); conditions: NIH/3T3 Gli1-Luc viability, CellTiter-Fluor, 24 h; series mostly up to 92.4 µM; note: nearly all actives have a fitted effect of over 55% in size; note: potency is the fitted concentration of half-maximal effect
# How it was run: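 Cytotoxicity was assessed in parallel with Shh reporter activity by measuring live-cell protease fluorescence (CellTiter-Fluor) in NIH/3T3 cells stably carrying Gli1-Luc, treated with compound under conditioned medium stimulation for 23 hr plus 1 hr reagent incubation.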
# [15] = qHTS assay to identify small molecule agonists of the sonic hedgehog signaling (Shh) pathway (AID 1259368; calls by dose curve;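 note: NIH/3T3-derived 3T3Gli1-Luc cells carrying a stable Gli1-driven firefly luciferase reporter; nearly all actives have a fitted effect of over 15% in size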); conditions: NIH/3T3 Gli1-Luc reporter, luciferase, 24 h; series mostly up to 92.4 µM
# How it was run: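 Stable NIH/3T3 Gli1-Luc reporter clone; 24 hr cpd exposure after a 4 hr settling period; luminescence endpoint.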
# [16] = qHTS assay to identify small molecule antagonists of the sonic hedgehog signaling (Shh) pathway (AID 1259369; calls by dose curve; note: nearly all actives have a fitted effect of over 45% in size; note: potency is the fitted concentration of half-maximal effect); conditions: NIH/3T3 Gli1-Luc reporter, Shh antagonist, luminescence 24 h; series mostly up to 92.4 µM
# How it was run: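 Gli1 transcriptional reporter (firefly Luc) in NIH/3T3 background, conditioned-medium activated. 24hr exposure, luminescence endpoint.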
# [17] = qHTS assay to identify small molecule HDAC inhibitors (AID 1259364); conditions: HCT-116 HDAC-Glo I/II luminescence, 2 h; series mostly up to 92.4 µM;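 note: wild-type HCT-116 cells with endogenous class I/II HDAC activity; top concentration of the series differs between compounds; nearly all actives have a fitted effect of over 45% in size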
# How it was run: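 After a 2 hr compound incubation (37C, 5% CO2), HCT-116 cells seeded at 1,500/well the day before received HDAC-Glo reagent; signal read as luminescence after 30 min at room temperature.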
# [18] = target: Androgen receptor (Homo sapiens) (UniProt P10275); experiment: qHTS assay to identify small molecule antagonists of the androgen receptor (AR) signaling pathway using the MDA cell line in the presence of 0.5 nM R1881 (AID 1259243); conditions: MDA-kb2 MMTV-luciferase, R1881 0.5 nM, 16 h; series mostly up to 92.4 µM; note: nearly all actives have a fitted effect of over 50% in size; note: potency is the fitted concentration of half-maximal effect
# Androgen receptor (Homo sapiens), sequence (P10275 whole entry, looked up): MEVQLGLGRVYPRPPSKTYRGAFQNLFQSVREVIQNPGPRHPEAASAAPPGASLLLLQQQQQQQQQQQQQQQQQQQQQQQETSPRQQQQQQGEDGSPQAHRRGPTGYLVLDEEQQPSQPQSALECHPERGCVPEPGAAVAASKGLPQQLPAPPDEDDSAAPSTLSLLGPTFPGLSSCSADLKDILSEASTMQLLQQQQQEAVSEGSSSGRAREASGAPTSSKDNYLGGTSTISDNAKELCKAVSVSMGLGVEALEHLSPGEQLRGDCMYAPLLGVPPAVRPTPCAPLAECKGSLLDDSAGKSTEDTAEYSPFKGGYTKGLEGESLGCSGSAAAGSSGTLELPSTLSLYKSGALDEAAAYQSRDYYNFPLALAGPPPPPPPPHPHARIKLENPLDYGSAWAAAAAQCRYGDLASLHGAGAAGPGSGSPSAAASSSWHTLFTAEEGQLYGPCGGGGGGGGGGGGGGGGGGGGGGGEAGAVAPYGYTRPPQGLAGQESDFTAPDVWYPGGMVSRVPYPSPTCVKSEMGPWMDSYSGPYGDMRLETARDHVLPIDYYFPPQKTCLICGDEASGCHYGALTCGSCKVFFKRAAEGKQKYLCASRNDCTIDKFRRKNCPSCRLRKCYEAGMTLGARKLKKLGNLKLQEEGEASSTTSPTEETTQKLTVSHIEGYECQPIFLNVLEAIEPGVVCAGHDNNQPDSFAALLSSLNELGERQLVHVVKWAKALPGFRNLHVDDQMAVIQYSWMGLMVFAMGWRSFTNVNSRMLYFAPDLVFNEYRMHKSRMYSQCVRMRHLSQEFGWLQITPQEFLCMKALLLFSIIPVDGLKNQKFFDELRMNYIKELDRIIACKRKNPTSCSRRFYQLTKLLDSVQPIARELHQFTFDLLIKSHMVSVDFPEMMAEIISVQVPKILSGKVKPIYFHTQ
# How it was run: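 Cells: MDA-kb2 (MMTV-luc). Stimulus: 0.5 nM R1881. Time: 16 hr, 37C, no CO2. Detection: ONE-Glo luminescence after 30 min at RT.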
# [19] = qHTS assay to identify small molecule phospholipidosis (PLD) inducers (AID 1259344; active = well fitted curve in the direction sought with a large enough effect; an effect the other way counts as inactive or inconclusive); conditions: HepG2 phospholipidosis, LipidTOX Red imaging, 24 h; series mostly up to 38.3 µM
# How it was run: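 Cells (HepG2, 900 per well) attach for 4 h, receive LipidTOX Red and compound together, incubate 24 h at 37 C, are fixed 30 min with paraformaldehyde/Hoechst, then imaged at one site per well.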
# [20] = target: Estrogen receptor beta (Homo sapiens) (UniProt Q92731); experiment: qHTS assay to identify small molecule agonists of the estrogen receptor beta (ER-beta) signaling pathway (AID 1259377; active = well fitted activation curve with a large enough effect in the signal ratio in the repeat runs, not every such curve was filed as active; the % refers to the signal ratio); conditions: ER-beta-UAS-bla HEK293T, beta-lactamase FRET ratio, 16 h; series mostly up to 92.4 µM
# Estrogen receptor beta (Homo sapiens), sequence (Q92731 whole entry, looked up): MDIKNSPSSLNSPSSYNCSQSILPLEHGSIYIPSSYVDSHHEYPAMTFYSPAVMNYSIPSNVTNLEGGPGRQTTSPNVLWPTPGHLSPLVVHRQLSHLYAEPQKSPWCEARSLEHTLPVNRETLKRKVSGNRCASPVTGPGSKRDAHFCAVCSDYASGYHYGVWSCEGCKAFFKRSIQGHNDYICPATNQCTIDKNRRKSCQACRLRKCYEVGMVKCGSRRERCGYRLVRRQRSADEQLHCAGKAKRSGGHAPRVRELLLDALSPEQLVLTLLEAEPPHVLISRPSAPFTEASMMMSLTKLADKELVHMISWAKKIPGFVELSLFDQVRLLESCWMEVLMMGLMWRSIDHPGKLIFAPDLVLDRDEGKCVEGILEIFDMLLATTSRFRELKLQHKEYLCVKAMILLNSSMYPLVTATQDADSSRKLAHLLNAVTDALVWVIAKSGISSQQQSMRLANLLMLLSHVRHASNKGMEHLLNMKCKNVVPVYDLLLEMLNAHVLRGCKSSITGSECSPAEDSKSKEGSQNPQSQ
# How it was run: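 Screening used GripTite ER-beta-UAS-bla cells held in 2% charcoal-stripped FBS medium. After overnight (16 hr) compound incubation at 37C, beta-lactamase activity was detected with a FRET substrate by fluorescence.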
Compound,Potency [1],Potency [2],Potency [3],Potency [4],Potency [5],Potency [6],Potency [7],Potency [8],Potency [9],Potency [10],Potency [11],Potency [12],Potency [13],Potency [14],Potency [15],Potency [16],Potency [17],Potency [18],Potency [19],Potency [20]
CCC[CH2][Sn]([CH2]CCC)([CH2]CCC)[O]C(=O)c1ccccc1,0.692 µM (active),11 µM (active),0.616 µM (active),0.389 µM (active),0.871 µM (active),4.36 µM (active),inactive,1.1 µM (active),21.7 µM (active),1.54 µM (active),0.486 µM (active),19.3 µM (active),686 nM (active),0.864 µM (active),inactive,0.172 µM (active),–,–,–,–
C1CCC2CCCCC2C1 (stereo not given),inactive,inactive,inactive,inactive,inactive,inactive,inactive,inactive,inactive,inactive,inactive,–,inactive,inactive,inactive,inactive,inactive,–,–,–
CNC(C)Cc1ccc2c(c1)OCO2 (stereo not given),inactive,inactive,inactive,inactive,inactive,inactive,inactive,inactive,inactive,inactive,inactive,inactive,–,–,inactive,18.9 µM (active),inactive,inactive,inactive,–
C[C@@H]1CC[C@@]2(OC1)O[C@H]1[C@@H](O)[C@H]3[C@@H]4CC[C@H]5C[C@@H](O[C@@H]6O[C@H](CO)[C@H](O[C@@H]7O[C@H](CO)[C@@H](O)[C@H](O[C@@H]8OC[C@@H](O)[C@H](O)[C@H]8O)[C@H]7O[C@@H]7O[C@H](CO)[C@@H](O)[C@H](O[C@@H]8O[C@H](CO)[C@@H](O)[C@H](O)[C@H]8O)[C@H]7O)[C@H](O)[C@H]6O)[C@H](O)C[C@]5(C)[C@H]4CC[C@]3(C)[C@H]1[C@@H]2C,11.6 µM (active),4.63 µM (active),18.4 µM (active),11.6 µM (active),6.55 µM (active),4.63 µM (active),23.2 µM (active),13.1 µM (active),29 µM (active),23 µM (active),57.8 µM (active),29 µM (active),32500 nM (active),32.5 µM (active),inactive,1.15 µM (active),inactive,14.5 µM (active),–,–
COP(N)(=S)OC,inactive,inactive,inactive,inactive,inactive,inactive,inactive,inactive,inactive,inactive,inactive,inactive,inactive,inactive,inactive,inactive,inactive,inactive,–,–
CCCCCCCCCCCCCN1CC(C)OC(C)C1 (stereo not given),inactive,inactive,inactive,inactive,inactive,inactive,inactive,inactive,inactive,inactive,inactive,inactive,inactive,inactive,inactive,inactive,inactive,–,–,inactive
BrCC(Br)c1ccccc1 (stereo not given),inactive,inactive,inactive,inactive,inactive,inactive,inactive,inactive,inactive,inactive,inactive,–,inactive,–,inactive,inactive,inactive,inactive,–,–
O=C(NC(=O)c1c(F)cccc1F)Nc1cc(Cl)c(OC(F)(F)C(F)F)c(Cl)c1,inactive,inactive,inactive,inactive,inactive,inactive,inactive,inactive,inactive,inactive,inactive,inactive,inactive,inactive,–,inactive,inactive,–,–,–
Clc1ccc(C(c2ccc(Cl)cc2)C(Cl)(Cl)Cl)cc1,inactive,inactive,inactive,39.2 µM (active) and 43.6 µM (active),39.2 µM (active),inactive,inactive,inactive,inactive,inactive,–,inactive,48.9 µM (active) and inactive,–,inactive,27.5 µM (active) and inactive,inactive,–,inactive,inactive
C[C@H]1CC[C@@H]2[C@@H](C)[C@H]3[C@H](C[C@H]4[C@@H]5CC=C6CC(O[C@@H]7O[C@H](CO)[C@H](O)[C@H](O[C@@H]8O[C@H](CO)[C@@H](O)[C@H](O)[C@H]8O)[C@H]7O[C@H]7O[C@@H](C)[C@H](O)[C@@H](O)[C@H]7O)CC[C@]6(C)[C@H]5CC[C@]34C)N2C1 (stereo not given in full),22.6 µM (active),12.7 µM (active),50.6 µM (active),12.7 µM (active),8.99 µM (active),7.14 µM (active),inactive,25.3 µM (active),inactive,25.1 µM (active),inactive,28.2 µM (active),–,–,inactive,inactive,inactive,–,inactive,–
CC(C)CCCCCOC(=O)c1ccccc1C(=O)OCCCCCC(C)C,inactive,inactive,inactive,inactive,inactive,inactive,inactive,inactive,inactive,inactive,inactive,–,inactive,inactive,–,17 µM (active),–,–,–,inactive
Cc1ccc(C(=O)Cl)cc1,inactive,inactive,inactive,inactive,inactive,inactive,inactive,inactive,inactive,inactive,inactive,inactive,inactive,–,inactive,inactive,inactive,–,–,inactive
CC(O)C#N (stereo not given),inactive,inactive,inactive,inactive,inactive,inactive,inactive,inactive,inactive,inactive,inactive,inactive,inactive,inactive,inactive,inactive,inactive,–,–,inactive
Cc1ccc(OP(=O)(Oc2ccccc2)Oc2ccccc2)cc1,inactive,inactive,inactive,inactive,inactive,inactive,inactive,inactive,inactive,inactive,inactive,inactive,inactive,inactive,inactive,17.5 µM (active),inactive,–,–,–
